Data taken from PubChem BioAssay AID504336 (NMMLSC, 2011).

Test: TOR branch reporter RPL19A-GFP response – cell-based, S. cerevisiae, third cherry pick, flow cytometry, confirmation (AID 504336);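 also: median GFP fluorescence of all gated yeast cells by flow cytometry; ratio of well median fluorescence to plate mean of DMSO wells with DMSO = 100%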
Conditions: S. cerevisiae RPL19A-GFP strain, 3 h, at 10 µM, hits give low values;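 active = compounds whose GFP signal falls below 65% of the DMSO control level; inconclusive = fewer than 70 yeast cells counted in the well; inactive = the rest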

GFP response relative to DMSO, inactive:
Cc1ccc(Nc2nc(N)[nH]c(=O)c2N=O)cc1 102%
Oc1c(Br)cc(Br)c2cccnc12 88.3%
FC(F)Oc1cccc2cccnc12 95.4%
NC(=O)COc1cccc2cccnc12 102%
CNc1nc(C)c([N+](=O)[O-])c(Nc2ccc(OC)cc2)n1 102%
COc1ccccc1OCc1cc(C(=O)N2CCN(C)C(c3ccccc3)C2)no1 (stereo not drawn) 101%
CC1=CN2C(=N)/C(=C/c3ccc(C)o3)C(=O)N=C2S1 101%
CCc1c(C)nc2c(OC)cccc2c1Cl 102%
CC1=CN2C(=N)/C(=C/c3ccco3)C(=O)N=C2S1 106%
Oc1c(Cl)cc(Cl)c2cccnc12 81.6%
COc1cccc(OCc2cc(C(=O)N3CCN(C)C(c4ccccc4)C3)no2)c1 (stereo not drawn) 96.5%
COCCCNc1nc(N)c([N+](=O)[O-])c(Nc2cc(OC)ccc2OC)n1 101%
O=C(Nc1cccc(Cl)c1)ON=C1c2ccccc2-c2ccccc21 102%
COc1cccc(N/C(C)=C/C(=O)c2ccc(Br)cc2)c1 101%
COc1ccc(Nc2nc(NN)nc(C)c2[N+](=O)[O-])cc1 99.3%
COc1cc(=O)n(C)c2c(O)cccc12 101%
O=C(Nc1ccccc1)O/N=C1/CCCc2occc21 100%
CS(=O)(=O)c1nc(-c2ccc(F)cc2)cc(C(F)(F)F)n1 97.8%
